Data on 17 compounds can be found in PubChem BioAssay (NCATS).

Values joined by “and” are separate entries in the source; they are usually repeats but may differ in a detail not shown here. Equal entries are not always repeated. Records with an inconclusive call do not appear. A number with no mark means an inactive call. Active and inactive are the calls of the source. The call rests on the fitted dose curve; in most records, active means well fitted curve in the direction sought with a large enough effect; inconclusive means small, poorly fitted or top-dose-only effect, or another doubt; inactive means no such curve, though single readings can be large; an effect the other way counts as inactive or inconclusive.

Test [1] concerns the target Cytochrome P450 3A7 (Homo sapiens) (UniProt P24462). Nature of the test: Cytochrome P450 family 3 subfamily A member 7 (CYP3A7) small molecule antagonists: luciferase biochemical qHTS assay (AID 1963596). Further: on the % scale 0 is the no-effect control and ±100 the full control effect; nearly all actives have a fitted effect of over 40% in size. The method, boiled down: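 P450-Glo luminescent assay: CYP3A7 enzyme converts a proluciferin substrate to luciferin, detected by luciferase reagent; light proportional to activity. Compounds in DMSO preincubated 10 min with enzyme-substrate mix at room temperature, then NADPH regeneration added for 1 h.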
For orientation: Quantitative high-throughput screening tests each substance at several concentrations.

Test [2] is described as follows: Viability qHTS for spleen associated tyrosine kinase inhibitor (SYKi) naive MV4-11 cells (AID 1963823). Further: nearly all actives have a fitted effect of over 40% in size. Further: potency means the concentration at half of the fitted maximal effect. The method, boiled down: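 Cells: MV4-11, SYK inhibitor naive, 500 per well. Treatment: library compounds, 72 hr, 37 C, 5% CO2. Read-out: CellTiter-Glo luminescence after 10 min RT.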
Test [3] is described as follows: Viability qHTS for spleen associated tyrosine kinase inhibitor (SYKi) drug resistant MV4-11 cells (AID 1963824). Further: nearly all actives have a fitted effect of over 35% in size. Further: potency means the concentration at half of the fitted maximal effect. The procedure, abridged:
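CellTiter-Glo luminescence, read 10 min after reagent addition, reports viability after a 72 hr compound exposure. Cells are an MV4-11 line made resistant to SYK inhibition, seeded at 500 per well onto compound-containing plates.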

The nature of test [4]: Quantitative highthroughput screen to assess conditional lethalithy of NOMO1 cells grown in RPMI1640 with dialyzed fetal bovine serum (RPMI+ds) (AID 1963877). Further: nearly all actives have a fitted effect of over 30% in size. Further: potency means the concentration at half of the fitted maximal effect.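 On Viability: series mostly up to about 46 µM; 100% = DMSO control wells and 0% = empty wells.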 The method, boiled down: (§1)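 Each medium arm—HPLM with 10% dialyzed FBS, or RPMI1640 with 5 mM glucose and 10% untreated or dialyzed FBS—was screened against an 11-point, 3-fold compound titration for 48 h at 37 °C, with CellTiter-Glo luminescence as endpoint.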

The nature of test [5]: Quantitative highthroughput screen to assess conditional lethalithy of P12 Ichikawa cells grown in Human Plasma-Like Medium with dialyzed fetal bovine serum (HPLM+ds) (AID 1963879). Further: series mostly up to about 46 µM; nearly all actives have a fitted effect of over 35% in size. The settings on record: Potency: viability. The procedure, abridged:
as §1

Test [6] can be described thus: Quantitative highthroughput screen to assess conditional lethalithy of P12 Ichikawa cells grown in RPMI1640 with dialyzed fetal bovine serum (RPMI+ds) (AID 1963880).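 Further: 100% = DMSO wells and 0% = empty wells on each plate; nearly all actives have a fitted effect of over 35% in size.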 The settings on record: Potency: P12-Ichikawa viability. The procedure, abridged:
as §1

Test [7] is described as follows: Quantitative highthroughput screen to assess conditional lethalithy of P12 Ichikawa cells grown in RPMI1640 with untreated serum (RPMI+s) (AID 1963881).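 Further: series mostly up to about 46 µM; 100% = DMSO wells and 0% = empty wells without cells; nearly all actives have a fitted effect of over 35% in size.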 The settings on record: Potency: viability. The procedure, abridged: as §1
The nature of test [8]: Quantitative highthroughput screen to assess conditional lethalithy of SEM cells grown in Human Plasma-Like Medium with dialyzed fetal bovine serum (HPLM+ds) (AID 1963882). Further: nearly all actives have a fitted effect of over 35% in size. Further: potency means the concentration at half of the fitted maximal effect. On Viability: series mostly up to about 46 µM. The method, boiled down: as §1
Test [9] is described as follows: Quantitative highthroughput screen to assess conditional lethalithy of SEM cells grown in RPMI1640 with unreated serum (RPMI+s) (AID 1963883). Further: nearly all actives have a fitted effect of over 35% in size. Further: potency means the concentration at half of the fitted maximal effect.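 On Viability: 100% = DMSO wells and 0% = empty wells without cells.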 The method, boiled down:
as §1

A short description of test [10]: Quantitative highthroughput screen to assess conditional lethalithy of SEM cells grown in RPMI1640 with dialyzed fetal bovine serum (RPMI+ds) (AID 1963884). Further: nearly all actives have a fitted effect of over 35% in size. Further: potency means the concentration at half of the fitted maximal effect.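 On Viability: series mostly up to about 46 µM; 100% = DMSO control wells and 0% = empty wells without cells.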 The procedure, abridged:
as §1

Test [11] is described as follows: Cellular viability qHTS for adrenocortical cancer (ACC) cell line NCI-H295R (AID 1963990). Further: nearly all actives have a fitted effect of over 60% in size. Further: potency means the concentration at half of the fitted maximal effect. The method, boiled down: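 IC50 and maximal efficacy derive from four-parameter logistic modelling of titration curves, with reads scaled between DMSO-only wells (0%) and doxorubicin hydrochloride (100% inhibition). Compounds spanned up to 46 uM over 48 h.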
Test [12] in a line: Cellular viability qHTS for adrenocortical cancer (ACC) cell line SW-13 (AID 1963989). Further: nearly all actives have a fitted effect of over 65% in size. Further: potency means the concentration at half of the fitted maximal effect.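 On activity (max response): cells grown in serum-free medium with ITS supplement; on the % scale 0 is the no-effect control and ±100 the full control effect.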 The settings on record: SW-13 ACC cells viability, CellTiter-Glo, 48 h; activity (max response): active compounds read low. The method, boiled down:
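Luminescent ATP read-out (CellTiter-Glo, 20 min at room temperature) measured metabolically competent SW-13 cells after 48 h compound treatment. Final concentrations spanned up to 46 uM; bortezomib served as positive control.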

Test [13] is described as follows: Quantitative highthroughput screen to assess conditional lethalithy of NOMO1 cells grown in Human Plasma-Like Medium with dialyzed fetal bovine serum (HPLM+ds) (AID 1963878). The procedure, abridged: as §1
A short description of test [14]: Quantitative highthroughput screen to assess conditional lethalithy of NOMO1 cells grown in RPMI1640 with untreated serum (RPMI+s) (AID 1963876). Further: nearly all actives have a fitted effect of over 35% in size. Further: potency means the concentration at half of the fitted maximal effect.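 On Viability: 100% = DMSO wells and 0% = empty wells without cells.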 The method, boiled down:
as §1

Chain of Cytochrome P450 3A7 (Homo sapiens) (P24462 whole entry, looked up): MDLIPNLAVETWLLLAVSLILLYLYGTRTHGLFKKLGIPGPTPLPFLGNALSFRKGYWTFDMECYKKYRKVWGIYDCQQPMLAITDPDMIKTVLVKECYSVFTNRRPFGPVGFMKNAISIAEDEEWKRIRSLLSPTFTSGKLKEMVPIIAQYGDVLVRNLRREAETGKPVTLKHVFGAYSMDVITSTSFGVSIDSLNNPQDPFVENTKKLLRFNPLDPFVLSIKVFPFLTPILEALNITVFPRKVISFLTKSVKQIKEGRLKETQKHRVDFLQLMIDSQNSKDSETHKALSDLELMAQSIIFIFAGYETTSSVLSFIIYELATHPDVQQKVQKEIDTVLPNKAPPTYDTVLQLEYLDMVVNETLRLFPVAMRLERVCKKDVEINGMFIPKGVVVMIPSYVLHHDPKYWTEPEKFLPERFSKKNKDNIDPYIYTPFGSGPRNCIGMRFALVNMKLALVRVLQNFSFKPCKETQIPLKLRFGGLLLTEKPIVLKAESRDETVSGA

`CNC1CCCN(c2c(F)cc3c(=O)c(C(=O)O)cn(C4CC4)c3c2OC)C1` (stereo not given): the Potency entry in test [1], in [2], in test [3], in test [4], in [5] and in [6] was “inactive” each time. The Potency entry in test [7], in [8], in [9], in [10] and in test [11] was “inactive” each time.
For `Cc1nc2n(c(=O)c1CCN1CCC(c3noc4cc(F)ccc34)CC1)CCCC2`, the Potency entry in test [1], in test [2], in [3], in [5], in [6] and in [7] was “inactive” throughout. For the same compound, the Potency entry in [8], in test [9], in [10] and in test [11] was “inactive” throughout. In addition, the activity (max response) in test [12] was -10.2%.
Take `CCOCC(O)COc1ccc(NC(=O)CC[S+](C)C)cc1` (stereo not given): the Potency entry in test [1], in test [2], in test [3], in [5], in [6] and in test [7] was “inactive” in each case. For the same compound, the Potency entry in [8], in [9], in test [10] and in [11] was “inactive” each time. Besides, in test [12], the activity (max response) was 1.78% and -20%.
`CCn1cc(C(=O)O)c(=O)c2ccc(C)nc21`: the Potency result in test [1], in [2], in test [3], in test [4], in test [5] and in test [6] was “inactive” throughout. Moreover, the Potency result in test [7], in test [8] and in test [11] was “inactive” in each case. Also, in [10], the Potency was 5.9 µM (active). Moreover, the activity (max response) in test [12] was 13.9%.
Consider `O=C(O)c1cn(-c2ccc(F)cc2)c2cc(N3CCNCC3)c(F)cc2c1=O`, for which the Potency result in test [1], in test [2], in [3], in test [4], in [13] and in test [5] was “inactive” throughout. Further, the Potency entry in test [6], in [7], in [8], in [9], in test [10] and in [11] was “inactive” throughout. Besides, the activity (max response) in [12] is -4.38% and 8.16%.
As for `Cn1c(=O)c2c(ncn2CC(O)CO)n(C)c1=O` (stereo not given), the Potency result in test [1], in [2], in test [3], in [13], in test [5] and in [7] was “inactive” each time. Further, the Potency result in test [8], in test [9], in [10] and in test [11] was “inactive” each time. Further, the activity (max response) in test [12] was 9.53% and 9.36%.
As to `CN1CCN(c2c(F)cc3c(=O)c(C(=O)O)cn(CCF)c3c2F)CC1`, the Potency entry in test [1], in [2], in test [3], in test [4], in [13] and in test [5] was “inactive” throughout. Besides, the Potency entry in [6], in test [7], in test [8], in test [9] and in test [10] was “inactive” each time. The activity (max response) in [12] is -1.49%.
As to `Cn1c(NCCN(CCO)CCCc2ccc([N+](=O)[O-])cc2)cc(=O)n(C)c1=O`, the Potency entry in [1], in test [2], in [3], in test [14] and in test [11] was “inactive” throughout. Besides, in [12], the activity (max response) is 5.91% and 4.46%.
In the case of `O=C(c1ccc(C(=O)N2CCC(N3CCCC3)CC2)c(Nc2ccccc2)c1)N1CCC(N2CCCC2)CC1`, the Potency entry in [1], in test [2], in [3], in test [4], in test [13] and in [5] was “inactive” each time. Further, the Potency result in test [6], in [7], in test [8], in [9] and in test [11] was “inactive” throughout. The activity (max response) in test [12] is 11.8%.
Regarding `NCCOc1cc(C(=O)Nc2cc(OCCN)c3ccccc3n2)nc(C(=O)Nc2cc(OCCN)c3ccccc3n2)c1`, the Potency entry in test [1] and in test [13] was “inactive” throughout. Further, the Potency is 1.3 µM (active) and 1.66 µM (active) in test [2]; 2.59 µM (active) and 3.72 µM (active) in [3].
As for `Oc1c(Cl)cc(Cl)c2cccnc12`, the Potency result in [1] and in test [13] was “inactive” throughout. In addition, the Potency in test [2] was 5.25 µM (active); in test [3], 8.33 µM (active); in [8], 16.6 µM (active); in test [9], 18.7 µM (active); in test [10] it was 18.7 µM (active); in [12], 3.55 µM (active). Further, the Potency in [11] is 7.94 µM (active).
With `Cc1ccc(C(=O)Nc2ccc(S(=O)(=O)O)c3cc(S(=O)(=O)O)cc(S(=O)(=O)O)c23)cc1NC(=O)c1cccc(NC(=O)Nc2cccc(C(=O)Nc3cc(C(=O)Nc4ccc(S(=O)(=O)O)c5cc(S(=O)(=O)O)cc(S(=O)(=O)O)c45)ccc3C)c2)c1`, the Potency entry in test [1], in [2], in test [3] and in test [11] was “inactive” in each case. Moreover, the Potency in test [4] was 8.33 µM (active). In addition, in test [12], the activity (max response) was -19.9% and 5.07%.
Turning to `CS(=O)(=O)N1CCc2c(-c3cnc(N)nc3)nc(N3CCOCC3)nc21`, the Potency entry in test [1] and in [5] was “inactive” each time. Moreover, the Potency was 1.86 µM (active) in [2]; 4.17 µM (active) in test [3]; 8.33 µM (active) in test [14]; 4.69 µM (active) in test [9]; 0.708 µM (active) in test [11].
As to `O=c1[nH]cnc2[nH]ncc12`, the Potency entry in [1], in [2], in [3], in test [4], in [6] and in [7] was “inactive” in each case. The Potency entry in [9] is “inactive”. The activity (max response) in test [12] is 1.44% and -3.08%.
On to `Nc1nc2c(ncn2COCCO)c(=O)[nH]1`, for which the Potency entry in [1], in test [2], in [3], in test [14], in [5] and in test [6] was “inactive” each time. Besides, the Potency entry in [7] and in test [11] was “inactive” in each case. In addition, the activity (max response) in test [12] was 1.46% and 4.77%.
In the case of `Cc1cn([C@@H]2O[C@H](CO)[C@@H](O)[C@H]2F)c(=O)[nH]c1=O`, the Potency result in test [1], in test [2], in test [3], in [13], in test [5] and in test [8] was “inactive” each time. Further, the Potency entry in test [9], in [10] and in [11] was “inactive” throughout. Moreover, the activity (max response) in [12] is 7.23%.
Regarding `Cc1[nH]c(=O)c(C#N)cc1-c1ccncc1`, the Potency entry in [1], in [2], in test [3], in test [13], in [8] and in [9] was “inactive” each time. Also, the Potency entry in [10] and in [11] was “inactive” in each case. Moreover, the activity (max response) in test [12] was 14.7% and 1.4% and -7.07%.
